Source: PubChem BioAssay (Tox21)
Inconclusive results are not listed. Where a call stands in place of a potency, no number is given. Values without a mark were called inactive. Activity calls are given as the source filed them. Unless noted, calls come from the whole dose curve; as a rule, active = well fitted curve in the direction sought with a large enough effect in the repeat runs; inconclusive = weak or mixed curves; inactive = no such curve, though single readings can be large; an effect the other way counts as inactive or inconclusive.

Legend:
[1] = qHTS assay to identify small molecule agonists of the vitamin D receptor (VDR) signaling pathway - cell viability counter screen (AID 743224); note: nearly all actives have a fitted effect of over 50% in size; note: potency is the fitted concentration of half-maximal effect
Summary of the method: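 Luminescence from CellTiter-Glo, read after 30 min at room temperature, reports viability of VDR-bla cells treated with compounds for 16 h at 37C in the wells used for the beta-lactamase FRET read.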

[2] = qHTS assay to identify small molecule antagonists of the vitamin D receptor (VDR) signaling pathway - cell viability counter screen (AID 743225); note: nearly all actives have a fitted effect of over 50% in size; note: potency is the fitted concentration of half-maximal effect
Summary of the method: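 Read-out: CellTiter-Glo luminescence measured 30 min after reagent addition at room temperature. Cells were VDR-bla HEK 293T exposed 16 h at 37C, 5% CO2, to compound with 3 nM final calcitriol agonist.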

[3] = qHTS assay to identify small molecule agonists of the NFkB signaling pathway (AID 1159509; active = well fitted curve in the direction sought with a large enough effect in the signal ratio in the repeat runs, not every such curve was filed as active; the % refers to the signal ratio; note: series mostly up to about 61 µM)
Summary of the method: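 NFkB-bla ME-180 cells with a beta-lactamase reporter under an NF-kB response element were plated overnight, treated with compounds in DMSO for 5 hr at 37 C, then loaded with FRET substrate for 1.5 hr at room temperature.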

[4] = qHTS assay to identify small molecule agonists of the NFkB signaling pathway - cell viability counter screen (AID 1159515; calls by dose curve; note: series mostly up to about 61 µM; nearly all actives have a fitted effect of over 55% in size)
Summary of the method: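 Luminescence from CellTiter-Glo (30 min, room temperature) gives viability, measured in the same wells as the beta-lactamase reporter read. Cells were NFkB-bla ME-180, 2,000 per well, treated 5 hr with compounds.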

[5] = qHTS assay to identify small molecule agonists of the endoplasmic reticulum stress response signaling pathway (AID 1159516; active = well fitted activation curve with a large enough effect in the signal ratio in the repeat runs, not every such curve was filed as active; the % refers to the signal ratio)
Summary of the method: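 Read-out is beta-lactamase cleavage of a FRET substrate (405 nm excitation; 460 and 530 nm emissions) in ESRE-bla HeLa cells after a 5 hr compound exposure at 37 C. Substrate incubation ran 2 hr at room temperature.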

[6] = qHTS assay to identify small molecule agonists of the endoplasmic reticulum stress response signaling pathway - cell viability counter screen (AID 1159517; calls by dose curve;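 note: HeLa cells carrying an ER stress response element beta-lactamase reporter; series mostly up to about 61 µM; nearly all actives have a fitted effect of over 50% in size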)
Summary of the method: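 Cells, HeLa ESRE-bla; density, 1,500/well; dosing, 5 hr at 37 C, 5% CO2; readout, CellTiter-Glo luminescence after 30 min RT.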

[7] = qHTS assay to identify small molecule antagonists of the retinoid-related orphan receptor gamma (ROR-gamma) signaling pathway - cell viability counter screen (AID 1159520); note: nearly all actives have a fitted effect of over 50% in size
Summary of the method: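 Cytotoxicity was read from cellular ATP (CellTiter-Glo luminescence) after 16 hr at 37 C with 1 uM doxycycline induction. The inducer was added 2 hr after compound transfer to Tet-on ROR gamma CHO cells.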

[8] = molecular target: Nuclear receptor ROR-gamma (Homo sapiens) (UniProt P51449); test: qHTS assay to identify small molecule antagonists of the retinoid-related orphan receptor gamma (ROR-gamma) signaling pathway (AID 1159521; note: nearly all actives have a fitted effect of over 50% in size; note: potency is the fitted concentration of half-maximal effect)
Summary of the method: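 CHO Tet-on RORγ, RORE-luc reporter. Cpd 2 h pre-incubation, then dox hyclate 1 uM final, 16 h, 37 C/5% CO2. ONE-Glo luminescence; decrease = antagonist.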

[9] = qHTS assay to identify small molecule agonists of the AP-1 signaling pathway - cell viability counter screen (AID 1159525; calls by dose curve; note: nearly all actives have a fitted effect of over 55% in size)
Summary of the method: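 Luminescent ATP readout (Cell Titer Glo, 30 min RT), normalised to DMSO and tetra n-octyl ammonium bromide controls. Cells were ME-180 AP-1-bla in 0.5% dialyzed FBS Opti-MEM, with a 5 h, 37 °C compound exposure.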

[10] = qHTS assay to identify small molecule antagonists of the retinoid acid receptor (RAR) signaling pathway - cell viability counter screen (AID 1159551); note: nearly all actives have a fitted effect of over 35% in size
Summary of the method: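 Luminescent ATP quantitation (CellTiter-Glo) gave cell viability in C3RL4 cells exposed to test chemicals for 6 h at 37 C alongside 1 uM final retinol.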

[11] = qHTS assay to identify small molecule antagonists of the estrogen related receptor (ERR) signaling pathway from Tox21 library - cell viability counter screen (AID 1224834); note: nearly all actives have a fitted effect of over 30% in size; note: potency is the fitted concentration of half-maximal effect
Summary of the method: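 Fluorescence from CellTiter-Fluor gives the viability read-out, taken 30 min after reagent addition. Before that, ERR cells seeded 6 h earlier were incubated with compounds for 17.5 h at 37 C.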

[12] = qHTS assay to identify small molecule agonists of the AP-1 signaling pathway (AID 1159526; calls by dose curve)
[13] = molecular target: Retinoic acid receptor RXR-alpha (Homo sapiens) (UniProt P19793); test: qHTS assay to identify small molecule agonists of the RXR signaling pathway (AID 1159527; calls by dose curve; note: nearly all actives have a fitted effect of over 35% in size)
Retinoic acid receptor RXR-alpha (Homo sapiens), sequence (P19793 whole entry, looked up): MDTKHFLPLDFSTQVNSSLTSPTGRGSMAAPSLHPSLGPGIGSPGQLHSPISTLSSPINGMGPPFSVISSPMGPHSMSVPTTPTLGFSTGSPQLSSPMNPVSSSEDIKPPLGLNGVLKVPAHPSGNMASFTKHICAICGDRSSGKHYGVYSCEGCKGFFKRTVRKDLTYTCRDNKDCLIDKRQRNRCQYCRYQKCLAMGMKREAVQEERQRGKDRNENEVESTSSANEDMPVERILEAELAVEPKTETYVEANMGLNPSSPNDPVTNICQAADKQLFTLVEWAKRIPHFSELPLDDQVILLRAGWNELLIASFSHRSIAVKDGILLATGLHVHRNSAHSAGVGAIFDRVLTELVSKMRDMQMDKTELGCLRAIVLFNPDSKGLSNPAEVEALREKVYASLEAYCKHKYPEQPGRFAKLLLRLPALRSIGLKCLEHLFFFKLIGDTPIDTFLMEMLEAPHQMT
Summary of the method: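 Read-out: beta-lactamase FRET ratio (405 nm excitation, 460 and 530 nm emission) after 2 hr substrate loading at room temperature. Cells were RXR-alpha-UAS-bla HEK 293T treated with compounds for 16 hr in 2% charcoal-stripped FBS medium.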

[14] = qHTS assay to identify small molecule agonists of the RXR signaling pathway - cell viability counter screen (AID 1159529)
Summary of the method: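 HEK 293T RXRa-bla cells, 2% CS-FBS; 5 h settle; cpd 16 h 37 C, 5% CO2; CellTiter-Glo 30 min RT, luminescence. Tetraoctyl ammonium bromide as positive control.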

[15] = qHTS assay to identify small molecule antagonists of the estrogen related receptor (ERR) signaling pathway - cell viability counter screen (AID 1224818);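 note: series mostly up to about 46 µM; viability measured after 17.5 h of compound exposure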
Summary of the method: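 Multiplexed counter screen to separate cytotoxic compounds from true ERR modulators. ERR cells received DMSO-dissolved compounds after a 6 h pre-incubation, were exposed 17.5 h at 37 C, then assayed with CellTiter-Fluor fluorescence.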

[16] = qHTS assay to identify small molecule antagonists of the estrogen related receptor signaling pathway with the pleiotropic PPARgamma coactivator (PGC) cell viability counter screen (AID 1224822; note: series mostly up to about 46 µM)
Summary of the method: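 Cells: PGC/ERR, 2,000/well, 1536-well format. Pre-incubation 6 h, 37 C/5% CO2. Compound exposure 17.5 h, 37 C. Detection: CellTiter-Fluor, 30 min, fluorescence.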

[17] = qHTS assay to identify small molecule antagonists of the retinoic acid receptor (RAR) signaling pathway (AID 1159552; note: nearly all actives have a fitted effect of over 50% in size)
Summary of the method: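 Cells of the C3RL4 line were seeded, incubated overnight, then dosed with compounds in DMSO followed immediately by retinol (1 uM final). Six hours later luciferase detection reagent went in; signal was measured after 30 min at RT.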

[18] = qHTS assay to identify small molecule agonists of the retinoic acid receptor (RAR) signaling pathway (AID 1159553); note: potency is the fitted concentration of half-maximal effect
Summary of the method: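 Luminescence from a RARE-driven luciferase reporter in C3RL4 cells served as the read-out, measured after 30 min with detection reagent at room temperature. Compounds in DMSO were applied for 6 hr at 37 C following overnight seeding.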

[19] = qHTS assay to identify small molecule agonists of the estrogen related receptor signaling pathway with the pleiotropic PPARgamma coactivator (PGC) (AID 1224823)
Summary of the method: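 PGC/ERR reporter cells were seeded, rested 6 h at 37 C/5% CO2, then exposed to compounds in DMSO by pin transfer for 18 h at 37 C. Luciferase activity was read as luminescence after One-Glo reagent and 30 min at room temperature.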

Row | SMILES | Potency [1] | Potency [2] | outcome [3] | outcome [4] | outcome [5] | outcome [6] | Potency [7] | Potency [8] | outcome [9] | outcome [10] | Potency [11] | Potency [12] | Potency [13] | Potency [14] | outcome [15] | outcome [16] | Potency [17] | Potency [18] | outcome [19]
1 | ICCc1ccccc1 | inactive | inactive | inactive | inactive | inactive | inactive | inactive | 59.9 µM (active) | inactive | inactive | inactive | – | – | – | – | – | – | – | –
2 | NC1=NCC2c3ccccc3Cc3ccccc3N12 (configuration not stated) | inactive | inactive | inactive | inactive | inactive | inactive | inactive | inactive | – | inactive | – | inactive | inactive | inactive | inactive | inactive | – | – | –
3 | Cc1ccc(C(C)C)cc1O | inactive | inactive | inactive | inactive | inactive | inactive | inactive | inactive | inactive | inactive | inactive | – | – | inactive | – | – | – | – | –
4 | O=C1N(c2ccccc2)c2ccccc2C1(Cc1ccncc1)Cc1ccncc1 | – | inactive | inactive | inactive | inactive | inactive | inactive | inactive | – | inactive | – | inactive | inactive | inactive | inactive | inactive | inactive | inactive | inactive
5 | C[C@]12C(=O)OC(=O)[C@H]1[C@H]1C=C[C@@H]2C1 | inactive | inactive | inactive | inactive | inactive | inactive | inactive | inactive | inactive | inactive | inactive | – | – | – | – | – | inactive | – | –
6 | Cc1c(-c2ccccc2)oc2c(C(=O)OCCN3CCCCC3)cccc2c1=O | inactive | – | inactive | inactive | inactive | inactive | inactive | inactive | inactive | inactive | inactive | – | – | inactive | – | – | – | – | –
7 | Cc1ccc(C=O)s1 | inactive | inactive | inactive | inactive | inactive | inactive | inactive | inactive | inactive | inactive | inactive | – | – | – | – | – | inactive | – | –
8 | CN1CCN(N)CC1 | inactive | inactive | inactive | inactive | inactive | inactive | inactive | inactive | – | inactive | inactive | inactive | inactive | inactive | – | – | inactive | inactive | –
9 | O=C1CCCCCCCCCCC(=O)OCCO1 | inactive | inactive | inactive | inactive | inactive | inactive | inactive | inactive | inactive | inactive | inactive | – | inactive | inactive | – | – | – | inactive | –
10 | CN(C)CC[C@@H](c1ccc(Cl)cc1)c1ccccn1 | inactive | inactive | inactive | inactive | inactive | inactive | inactive | inactive | inactive | inactive | inactive | – | inactive | inactive | inactive | inactive | – | – | –
11 | CC(C)=CCC[C@](C)(O)[C@@H]1CC=C(C)CC1 | – | inactive | inactive | inactive | inactive | inactive | inactive | inactive | inactive | – | – | – | – | – | – | – | inactive | inactive | –
12 | CC1=NN(c2cc(Cl)c(S(=O)(=O)O)cc2Cl)C(=O)C1N=Nc1ccc(S(=O)(=O)O)cc1 (configuration not stated) | inactive | inactive | inactive | inactive | inactive | inactive | inactive | inactive | inactive | inactive | – | – | inactive | – | – | – | – | – | –
13 | CCCS(=O)c1ccc2nc(NC(=O)OC)[nH]c2c1 (configuration not stated) | – | inactive | inactive | inactive | inactive | inactive | inactive | inactive | – | inactive | inactive | inactive | inactive | inactive | – | – | inactive | inactive | –
14 | CO[C@@]1(NC(=O)CSCC#N)C(=O)N2C(C(=O)O)=C(CSc3nnnn3C)CS[C@@H]21 | inactive | inactive | inactive | inactive | inactive | inactive | inactive | inactive | – | inactive | inactive | inactive | – | inactive | inactive | inactive | – | inactive | –
15 | CCOC(=O)C(Br)c1ccccc1 (configuration not stated) | inactive | inactive | inactive | inactive | inactive | inactive | inactive | inactive | – | inactive | inactive | inactive | inactive | inactive | – | – | inactive | inactive | –
16 | CN1CCC[C@@H]1Cc1c[nH]c2ccc(CCS(=O)(=O)c3ccccc3)cc12 | inactive | inactive | inactive | inactive | inactive | inactive | inactive | inactive | inactive | inactive | inactive | – | inactive | – | inactive | inactive | – | – | –
17 | Cc1nc(N)nc(N)c1-c1ccc(Cl)c(Cl)c1 | 3.35 µM (active) | 3.79 µM (active) | inactive | inactive | inactive | inactive | inactive | inactive | inactive | inactive | – | – | – | – | – | – | – | inactive | –
18 | Nc1ccc(Oc2ccc(N)c(N)c2)cc1 | inactive | – | inactive | inactive | inactive | inactive | inactive | inactive | – | inactive | 27.3 µM (active) | – | – | inactive | – | – | – | 1.72 µM (active) | –
19 | Oc1ccccc1F | inactive | – | inactive | inactive | inactive | inactive | inactive | – | inactive | inactive | inactive | inactive | inactive | inactive | – | – | inactive | inactive | –
